Rab9 promoter act: qHTS Assay for Rab9 Promoter Activators. Huh7 Rab9 promoter-luciferase reporter, luminescence, 24 h. Potency, µM (doses to about 9.22 µM), inactives show at the top dose activation, negative = inhibition, usual class: activators. 320,000 compounds, 2.8% hits; further: % of control where 0% means no effect; nearly all actives have a fitted effect of over 60% in size
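Luciferase signal after 10 min detection reagent at ambient indicates Rab9 promoter upregulation; stably transfected Huh7 cells were treated 24 h with compound in DMSO at 37 °C, 5% CO2.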
Luc counter: Counterscreen for Luciferase (Kinase-Glo TM) Inhibition | Luciferin 4-monooxygenase (Photuris pensylvanica), Q27757 | Kinase-Glo luciferase, ATP luminescence, 8 min | Potency, µM (highest dose often 38.3 µM), inactives show at the highest dose activity change, negative = inhibition, hits mostly inhibitors | 200,000 compounds, 0.28% hits; further: on the % scale 0 is the no-effect control and ±100 the full control effect; nearly all actives have a fitted effect of over 60% in size
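Inhibition of Kinase-Glo luciferase light generation was assessed at 10 uM ATP in pH 7.2 imidazole buffer, with luminescence measured after eight minutes at ambient temperature.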
FLuc modulator: qHTS profiling assay for firefly luciferase inhibitor/activator using purifed enzyme and Km concentrations of substrates (counterscreen for miR-21 project) | Luciferin 4-monooxygenase (Photinus pyralis), P08659 | purified FLuc, Km substrates, luminescence inhibition | Potency, µM (doses to about 57.5 µM), without a hit: top-dose activity change, negative = inhibition, most hits filed as inhibitors | 360,000 compounds, 6.9% hits | AID 588342, 2011;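 further: plate controls were vehicle for no effect and reference inhibitor for full effect; nearly all actives have a fitted effect of over 55% in size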
Target sequence (P08659 whole entry, looked up): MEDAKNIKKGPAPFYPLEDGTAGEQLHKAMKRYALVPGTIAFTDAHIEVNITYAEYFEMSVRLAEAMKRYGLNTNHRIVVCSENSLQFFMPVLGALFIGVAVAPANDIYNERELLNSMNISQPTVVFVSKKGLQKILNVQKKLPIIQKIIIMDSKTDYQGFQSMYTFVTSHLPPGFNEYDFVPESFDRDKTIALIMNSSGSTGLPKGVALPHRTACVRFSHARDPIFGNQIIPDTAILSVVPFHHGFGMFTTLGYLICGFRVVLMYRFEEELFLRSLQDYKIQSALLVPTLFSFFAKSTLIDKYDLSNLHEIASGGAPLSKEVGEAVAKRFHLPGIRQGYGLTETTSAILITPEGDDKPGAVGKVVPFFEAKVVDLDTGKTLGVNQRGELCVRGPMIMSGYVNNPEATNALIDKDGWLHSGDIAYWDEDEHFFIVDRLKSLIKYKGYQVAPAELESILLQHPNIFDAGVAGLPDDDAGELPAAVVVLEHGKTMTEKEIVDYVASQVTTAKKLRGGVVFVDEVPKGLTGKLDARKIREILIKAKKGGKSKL
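Purified P. pyralis luciferase, 10 nM final, with Km-level 10 uM D-luciferin and 10 uM ATP in 50 mM Tris acetate pH 7.5, 10 mM Mg acetate, 0.01% Tween-20, 0.05% BSA; 6-point qHTS titration about 60 µM downward; luminescence read.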
SMN2 splice up: qHTS Assay for Enhancers of SMN2 Splice Variant Expression; 210,000 compounds, 2.8% hits; Potency, µM (titrated, usually from 46.1 µM), inactives show at the highest dose activity change, positive = activation, actives largely listed as activators; HEK293 SMN2-luciferase splicing reporter, luminescence, 30-36 h; further: % of control where 0% means no effect; nearly all actives have a fitted effect of over 55% in size
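HEK293 cells carry an SMN2 […]–luciferase reporter in which exon 7 inclusion puts luciferase in frame. Cells were plated 10-12 h before compound addition, then incubated 30-36 h at 37C. ONE-Glo luminescence was read; sodium butyrate at 4.5 mM final served as control.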
NPC1 prom act: qHTS Assay for NPC1 Promoter Activators; Huh7 NPC1 promoter luciferase reporter, 24 h; Potency, µM (titrated, usually from 9.22 µM), without a hit: at the top dose activation, most hits filed as activators; 320,000 compounds, 2.4% hits; AID 485313, 2010; further: % of control where 0% means no effect; nearly all actives have a fitted effect of over 60% in size
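Stable NPC1-promoter luciferase Huh7 line; cpd (DMSO) 24 h, 37 °C, 5% CO2; Amplite luciferase reagent 10 min RT; luminescence readout. qHTS format.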
ELG1 genotox: qHTS screen for small molecules that induce genotoxicity in human embryonic kidney (HEK293T) cells expressing luciferase-tagged ELG1. HEK293T ELG1-luciferase reporter, luminescence, 16 h. Potency, µM (series often up to 46 µM), inactives show top-dose activity change, positive = activation, hits mostly activators. 330,000 compounds, 1.3% hits. AID 504466, 2011; further: % of control where 0% means no effect; nearly all actives have a fitted effect of over 60% in size
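16 hr compound incubation (37 °C, 5% CO2) of HEK293T cells carrying luciferase-tagged ELG1; luciferase then measured by ONE-Glo luminescence after 30 min at RT.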
An asterisk follows results filed as active; ? = inconclusive; · = no result shown; [ ] = another dose, or the depositor's remark. Most compounds without a hit are left out; they make up all but 7.3% or so of the library. The call rests on the fitted dose curve; in most records, active means well fitted curve in the direction sought with a large enough effect; inconclusive means small, poorly fitted or top-dose-only effect, or another doubt; inactive means no such curve, though single readings can be large; an effect the other way counts as inactive or inconclusive. Potency means the concentration at half of the fitted maximal effect.

SMILES	Rab9 promoter act	Luc counter	FLuc modulator	SMN2 splice up	NPC1 prom act	ELG1 genotox
COc1ccc2cc(-c3cccnc3)ncc2c1	?	·	3.8µM*	·	2.2µM*	?
O=C(Nc1ccc2c(c1)OCCO2)c1cc(F)c(F)cc1Cl	2.5µM*	·	12µM*	·	2.2µM*	?
Cc1ccc(CSc2ncc(Cl)c(C(=O)NCCc3ccc(S(N)(=O)=O)cc3)n2)cc1	·	·	-12%	-21%	·	·
Cc1csc(NC(=O)c2cccnc2)n1	2%	·	-11%	·	-2%	9%
Cc1ccc(N(CC(=O)N2CCN(c3cc(C)ccc3C)CC2)S(=O)(=O)c2c(C)nn(C)c2C)cc1	·	·	-8%	-17%	·	·
Cc1ccc(S(=O)(=O)N2CCN(C(=O)CC(C)C)CC2)cc1	1.1µM*	-7%	15µM*	·	4µM*	?
COc1ccc(-c2ccc(SCC(=O)c3ccccc3)nn2)cc1OC	1%	1%	24µM*	-1%	-1%	-4%
COc1ccccc1-c1noc(-c2ccco2)n1	3.2µM*	-18%	11µM*	13µM*	3.5µM*	6.5µM*
COCC(C)N=C1NN=C(c2cc(C)n(Cc3ccccc3Cl)c2C)CS1 (stereo unspecified)	?	1%	7.6µM*	-16%	?	?
CCOc1cccc(/C=C2\NC(=S)N(c3ccccc3)C2=O)c1O	?	·	5.4µM*	·	1%	12%
COc1ccccc1N=c1sc2ccccc2n1C	-2%	-1%	-7%	-25%	0%	6%
CN(C(=O)c1ccc2c(Cl)c3c(nc2c1)CCC3)c1ccccc1	?	12%	21µM*	·	?	?
CN(C)CCN(C(=O)c1ccco1)c1nc2c(F)cc(F)cc2s1	·	·	-8%	·	·	·
O=S(=O)(Nc1cccc(-c2ccc(N3CCOCC3)nn2)c1)c1ccccc1C(F)(F)F	·	·	7.6µM*	·	·	·
COc1cccc(/C=N/n2c(-c3ccco3)nc3ccccc3c2=O)c1	0.56µM*	-1%	13µM*	0.79µM*	0.4µM*	2%
O=C(c1cc2ccccc2s1)N1CCOCC1	1%	·	-6%	·	8%	-1%
CCCN1C(=O)c2ccc(C(=O)Nc3nccs3)cc2C1=O	-5%	0%	?	-16%	-2%	5%
COc1cc(Cl)c(C)cc1NC(=O)COc1ccccc1[N+](=O)[O-]	?	0%	2%	14%	3.2µM*	8%
O=C(O)c1ccc(N/N=C/c2cccc(C(F)(F)F)c2)cc1	0.63µM*	·	3.4µM*	·	0.56µM*	?
CCN(CC)C(=O)Cn1c(=O)n(-c2ccc(Cl)cc2)c(=O)c2c3c(sc21)CCC3	·	·	-1%	-9%	·	·
O=C(Nc1ccc2nc(SCC(=O)N3CCCC3)sc2c1)c1ccccc1F	·	·	24µM*	·	·	·
COC(=O)/C=C/c1cc(O)ccc1O	·	·	·	1%	·	·
O=C(COC(=O)c1ccco1)Nc1ccc2c(c1)OCO2	-1%	-11%	?	12%	-1%	0%
Cc1ccc(-n2ncc3c(N4CCCCC4)ncnc32)cc1	·	·	0.076µM*	·	·	·
O=C(NC1CCSc2ccccc21)c1ccccc1Br (stereo unspecified)	29%	·	17µM*	·	?	-4%
SMILES	Rab9 promoter act	Luc counter	FLuc modulator	SMN2 splice up	NPC1 prom act	ELG1 genotox
CCCCCCCCCCCCCCCC(=O)OCC(O)C1OC(=O)C(O)=C1O (stereo unspecified)	·	0%[39.9 µM]	·	·	·	·
COC(=O)N/N=C/c1ccc(OC(=O)/C=C/c2ccco2)cc1	11%	·	-11%	·	-1%	-2%
CC(=O)c1c(C)[nH]c(C(=O)Nc2cccc(C)c2C)c1C	0%	·	-1%	·	-1%	-4%
C=CCN1c2ccccc2[C@]23C[C@@H](C(=O)OC)N(S(=O)(=O)c4c(C)noc4C)C2=NC(C(=O)OC)=C(C(=O)OC)[C@H]13	·	-2%[7.66 µM]	·	11%[9.22 µM]	·	·
CCOc1ccc(S(=O)(=O)Nc2cccc(OC)c2)c2cccnc12	·	·	-9%	-6%	·	·
O=C(c1cccs1)N(Cc1cccnc1)c1nc2ccc(F)cc2s1	·	·	-3%	·	·	·
CC(/C=C/C(=O)NO)=C\[C@@H](C)C(=O)c1ccc(N(C)C)cc1	·	1%[39.9 µM]	·	1.4µM*	·	·
COc1cc(SSc2cc(OC)cc([N+](=O)[O-])c2N)c(N)c([N+](=O)[O-])c1	0%	·	8.5µM*	·	-2%	-8%
Cc1ccc2nc(SCC(=O)N3CCCC3)[nH]c2c1	1.4µM*	-4%	6.7µM*	11µM*	2µM*	3.7µM*
Cc1ccccc1NC(=O)CSc1ccc(-c2cccs2)nn1	·	·	-2%	·	·	·
O=C(Cc1ccccc1[N+](=O)[O-])NCCC1=CCCCC1	12%	0%	-14%	7%	8%	9%
CCN(CC)C(=O)CCCOc1ccc(Cl)cc1Cl	?	-9%	?	-1%	3.2µM*	8%
C=CCSc1nnc(-c2ccccc2N=Cc2c(C)[nH]n(-c3ccccc3)c2=O)c(=O)[nH]1	-4%	-1%	?	-2%	6%	-8%
Cc1c(CCC(=O)O)c(=O)oc2cc3occ(-c4ccc(Br)cc4)c3cc12	-5%	·	17µM*	·	-6%	0%
CCN(CC)c1ccc(NC(=S)NC(=O)c2cccs2)cc1	0.56µM*	3%	15µM*	·	?	8%
CCOc1oc(-c2ccc(OC)cc2)nc1C(F)(F)F	0%	3%	-15%	-2%	0%	-7%
CCC(Sc1nc2c(sc3ccccc32)c(=O)n1CCc1ccc(OC)c(OC)c1)C(=O)N(CC)CC (stereo unspecified)	·	·	2%	·	·	·
COc1ccc(OC)c(CCNc2nc3cc(OC)c(OC)cc3c3nc(-c4cccnc4)nn23)c1	·	·	-1%	1%	·	·
COC(=O)c1cccc(NC(=O)c2ccccc2)c1	?	·	?	·	24%	7%
COc1ccccc1C(=O)O/N=C(\N)c1ccccn1	1.3µM*	·	11µM*	·	1.4µM*	?
Clc1ccc(C2Nc3cccc4cccc(c34)N2)cc1Cl	16%	·	24µM*	·	26%	-3%
COc1ccc(C(=O)[C@H](Br)[C@H](Br)C(=O)O)cc1	·	-3%[7.66 µM]	·	-4%[9.22 µM]	·	·

Screening data (PubChem BioAssay)
